Data taken from PubChem BioAssay AID2315 (National Center for Advancing Translational Sciences (NCATS), 2010).
Screen size: about 290,000 compounds; about 27,000 (9.3%) were called active. Rule as the data show it: active = inhibition mostly above about 28% (no sharp cut-off); inactive = mostly below about 43%. What follows is part of a selection rich in actives, with near analogues and random picks from the rest.

experiment: A qHTS for Small Molecule Inhibitors of Shiga Toxin; conditions: Vero cells, Shiga toxin protein synthesis inhibition reporter; at 38.7 µM, active compounds read high; also: 0% is about no effect

Compound | inhibition
CCOCCCNC(=S)Nc1ccc2nc(N3CCN(CC)CC3)cc(C)c2c1 | 4.52% (inactive)
CCOCCOC(=O)C(C)Oc1ccc(Oc2ncc(C(F)(F)F)cc2Cl)cc1 (stereo not drawn) | -6.29% (inactive)
CCCOc1ccc(Cn2ccnc2)cc1[N+](=O)[O-] | -8.54% (inactive)
O=C(Nc1nnc(SCc2ccc(Cl)cc2Cl)s1)C1COc2ccccc2O1 (stereo not drawn) | -4.34% (inactive)
CCC(CC)c1nnc(NC(=O)C2CCN(C(=O)c3ccco3)CC2)s1 | 4.71% (inactive)
NS(=O)(=O)c1cccc(NC(=O)COC(=O)/C=C/c2ccco2)c1 | 26.6% (inactive)
O=C(NC1CCCCC1)C1c2ccccc2C(=O)N1Cc1ccco1 (stereo not drawn) | 2.78% (inactive)
NC(=O)c1ccc(Nc2ccc3c(c2)CCC3)c([N+](=O)[O-])c1 | 9.03% (inactive)
O=C(N/N=C/c1c(O)n(C2CC2)c(=S)[nH]c1=O)c1ccccc1 | 84.6% (active)
Cc1cccc(C)c1-n1c(C)cc(/C=C2\C(=O)NN(c3ccccc3)C2=O)c1C | -7.74% (inactive)
N/C(=N\OC(=O)N1c2ccccc2Sc2ccccc21)c1ccc(Br)cc1 | -3.87% (inactive)
COc1ccc(/C=N/NC(=O)c2cccc(C(F)(F)F)c2)cc1 | 17.5% (inactive)
CC(=O)Nc1ccc(C(=O)/C=C/c2ccc[nH]2)cc1 | 77.1% (active)
Cc1ccc(/C=N/NC(=S)NC2CCCCC2)o1 | 72.6% (active)
FC(F)(F)C1CCCN(c2nsc3ccccc23)C1 (stereo not drawn) | -5.61% (inactive)
CSc1ccc(/C=N\NC(=O)COc2ccc(Cl)cc2Br)cc1 | 59.9% (inactive)
CCOC(=O)C1=C(CCc2ccccc2)NC(=O)NC1c1ccc2ccccc2c1 (stereo not drawn) | 2.87% (inactive)
Clc1ccc(-c2csc(-c3ccncc3)n2)cc1 | 78.2% (active)
CN(Cc1cccnc1)C(=O)c1cc(COc2ccc3ncccc3c2)on1 | 21.5% (inactive)
CC(=O)c1cc(-c2ccccc2)n(CC(=O)NC2CCCCC2)c1C | 26.5% (inactive)
COc1cc(C)cc(CN2CCC(Cc3ccccc3)CC2)c1O | -4.61% (inactive)
Cc1c(C(=O)N2CCN(c3ccc(F)cc3)CC2)oc2c1C(=O)CCC2 | -4.3% (inactive)
O=c1nc(N/N=C/c2ccco2)cn[nH]1 | 84% (active)
Cc1cnc(NC(=O)c2ccc(Cl)nc2)s1 | 109% (active)
CC(CC(=O)N1CCN(c2ccccc2)CC1)S(=O)(=O)c1ccc2c(c1)NC(=O)CS2 (stereo not drawn) | 1.51% (inactive)
CCNc1nc(NCC)nc(N/N=C/c2ccc(O)c(OC)c2)n1 | -4.76% (inactive)

Compound | inhibition
COC(=O)c1nc(NC(=O)c2ccc(C(C)(C)C)cc2)n[nH]1 | 10.9% (inactive)
C=CCn1c(=O)c(C(=O)Nc2ncccc2O)c(O)c2ccccc21 | 4.1% (inactive)
Cc1cccc(Nc2nc(-c3ccccc3)cs2)n1 | 150% (active)
Cc1nc2ccccc2c(-c2ccccc2)c1C(=O)c1ccccc1 | -2.44% (inactive)
CCOc1ccccc1NC(=O)CCS(=O)(=O)c1cccc2nsnc12 | -10.2% (inactive)
COc1ccc(N2CCN(S(=O)(=O)c3ccc4c(c3)NC(=O)C(C)C(=O)N4)CC2)cc1 (stereo not drawn) | -6.85% (inactive)
O=C1N=C(N2CCOCC2)S/C1=C\C=C/c1ccccc1 | 66.1% (active)
COc1ccc(CCNS(=O)(=O)c2cn(C)nc2C)cc1 | 16.1% (inactive)
O=C(NCCCN1CCCCCC1)c1ccc(N2CCCC2=O)cc1 | 0.987% (inactive)
COc1ccc(CNc2ncnc3ccccc23)cc1 | -14.9% (inactive)
CCC1C/C(=C/c2cccs2)C(=O)/C(=C/c2cccs2)C1 (stereo not drawn) | -3.18% (inactive)
N=C1C(c2nc3ccccc3s2)=C(O)CN1NC(=O)c1ccc([N+](=O)[O-])cc1 | 49.3% (active)
O=C(Cc1cccs1)Nc1cccc(-c2nc3ccccc3[nH]2)c1 | 3.19% (inactive)
COc1ccc(Nc2nc(NCc3ccco3)nc(N/N=C/c3ccccc3Cl)n2)cc1 | 7.02% (inactive)
CCOC(=O)C(Cc1ccc(N)cc1)N1C(=O)c2ccccc2C1=O (stereo not drawn) | 7.65% (inactive)
O=C(C1CC(=O)N(c2ccc(F)cc2)C1)N1CCN(c2ccccc2)CC1 (stereo not drawn) | -5.65% (inactive)
O=C(O)c1ccc(OCC2CCCO2)cc1 (stereo not drawn) | -1.54% (inactive)
CCOc1ccc(N2C(=O)CC(N(O)c3ccccc3)C2=O)cc1 (stereo not drawn) | 100% (active)
NS(=O)(=O)c1ccc(NC(=S)NNC(=O)c2cccs2)cc1 | 107% (active)
Cc1ccccc1NC(=O)C1CCCN(C(=O)NCc2ccccc2)C1 (stereo not drawn) | -9.33% (inactive)
CN(C(=O)CCNC(=O)Cn1ccc2ccccc2c1=O)c1ccc(Br)cc1 | -19.7% (inactive)
O=C(COC(=O)/C(=C/c1cccs1)c1cccs1)NCc1ccccc1Cl | 13.7% (inactive)
O=C(c1cc(COc2ccc(F)c(F)c2)on1)N1CCOCC1 | 90.7% (active)
Cc1c(C)c2c(OCC(=O)NCCCO)cc3c(c2oc1=O)CCC(C)(C)O3 | -7.03% (inactive)
COc1ccccc1C(C)NC(=O)Cc1ccsc1 (stereo not drawn) | -7.47% (inactive)
COC(=O)CSc1nc(C)c2ccc(OC)cc2n1 | 44.6% (active)

Compound | inhibition
CC1(c2ccc(Cl)cc2)NC(=O)N(CC(=O)c2ccc3c(c2)OCO3)C1=O (stereo not drawn) | 1.96% (inactive)
O=C(CCC(=O)Nc1ccccc1)N/N=C/c1ccccc1F | 144% (active)
COc1cccc(NC(=O)COc2cc(C)cc3oc(=O)cc(C)c23)c1 | -4.63% (inactive)
CC1COc2ccccc2N1C(=O)c1ccc(F)cc1 (stereo not drawn) | -4.1% (inactive)
COc1ccc(N(C(=O)c2cccnc2)S(=O)(=O)c2ccc(OC)c(OC)c2)cc1 | -7.61% (inactive)
COc1ccccc1CN1CCN(C(c2ccccc2)c2ccccc2)CC1 | -13% (inactive)
COc1ccc(C23NCCN2C(=O)c2ccccc23)cc1 (stereo not drawn) | -8.39% (inactive)
COc1cccc(C(=O)NNS(=O)(=O)c2ccc(F)cc2)c1 | 0.43% (inactive)
COc1ccc(OC)c(NC(=O)CN(C)CCOc2ccc(Br)cc2)c1 | -23.8% (inactive)
O=S(=O)(Cc1cc(Cl)nc(-c2cccnc2)n1)c1ccccc1 | 40.3% (inactive)
CCOc1ccc(OCC)c(NC(=O)CCS(=O)(=O)c2ccc(C)cc2)c1 | -3.57% (inactive)
COC(=O)c1ccc(CSc2nncn2N)cc1 | 26.1% (inactive)
COc1cccc(N(CC(=O)NCc2ccccc2)C(=O)CCC(=O)Nc2nccs2)c1 | -2.69% (inactive)
Cc1ccc(CNC(=O)[C@@H](NC(=O)Cc2ccccc2)C(C)C)cc1 | -12.1% (inactive)
COc1ccc(N2CCN(S(=O)(=O)c3ccc4c(c3)N(C(C)=O)CCO4)CC2)cc1 | -9.48% (inactive)
CCOC(=O)c1csc(NC(=O)Nc2cccc(OC)c2)n1 | -3.25% (inactive)
CCCC(=O)Nc1nc2ccc(NC(=O)c3cccnc3)cc2s1 | 89.7% (inactive)
Cc1ccc(CN2C(=O)N/C(=C/c3cc(C)n(-c4ccccn4)c3C)C2=O)cc1 | 31.1% (inactive)
O=C(CCCc1ccccc1)NCc1ccccc1 | 39.1% (active)
COc1ccccc1Nc1nc(N)nc(CSC(=S)N2CCOCC2)n1 | 68.3% (inactive)
COC(=O)C1=CN(Cc2ccc(OC)cc2)C=C(C(=O)OC)C1c1ccc(O)c(OC)c1 | -14.4% (inactive)
Cc1ccc(C(=O)N/C(=C\c2cn(C)c3ccccc23)C(=O)N2CCN(C)CC2)cc1 | -1.79% (inactive)
Cc1cc(C)c(SCCc2ccncc2)c(C)c1 | -4.14% (inactive)
O=C(Nc1ccc2nc3n(c(=O)c2c1)CCCCC3)c1ccccc1Cl | 40.7% (inactive)
CC(C)(C)c1cc[n+](-c2[nH]c(=O)sc2/C=N/N=C(\[O-])c2ccccc2)cc1 | 25.8% (inactive)
CCOc1ccc(C(C(=O)NC2CCCC2)N(C(=O)c2snc(C(N)=O)c2N)C2CCCC2)cc1 (stereo not drawn) | 12.4% (inactive)

Compound | inhibition
CC(=O)Nc1ccc(-c2csc(NC=C3C(=O)OC(C)(C)OC3=O)n2)cc1 | 54% (inactive)
CC(C)(C)c1ccc(C(=O)NCCC(=O)NCc2ccco2)cc1 | 6.3% (inactive)
C=CCOc1cccc(C2NC(=O)c3ccccc3O2)c1 (stereo not drawn) | 5.66% (inactive)
COc1cccc(NC(=O)CS(=O)(=O)c2cn(CC(=O)N3CCOCC3)c3ccccc23)c1 | -10.3% (inactive)
Cc1cc2[nH]ncc2cc1NC(=S)NC(=O)c1ccccc1 | 34.9% (active)
COc1ccc(/C=C2\SC(=S)N(CC(=O)NNC(=O)c3ccncc3)C2=O)cc1 | 30.3% (inactive)
Cc1ccc(Nc2nc(-c3sc(NC(=O)c4ccccc4)nc3C)cs2)cc1 | 16.8% (inactive)
COc1cccc(COc2ccc(N(C)S(=O)(=O)c3ccccc3)cc2)c1 | 26% (inactive)
Clc1cccc(N=C2NN=C(c3ccc4c(c3)OCCO4)CS2)c1 | 95.2% (active)
CCC(CC)NC(=O)CSc1nnc(-c2c[nH]c3ccccc23)o1 | -14.4% (inactive)
O=C(/C=C/c1ccccc1[N+](=O)[O-])OC1CCCCC1=O (stereo not drawn) | -5.74% (inactive)
O=C(NCc1ccco1)c1sc2cccc(F)c2c1Cl | 80.8% (active)
COc1cccc(CNc2nc(C(F)(F)F)nc3ccccc23)c1 | -1.59% (inactive)
COc1ccc(NC(=O)c2cn(-c3ccccc3)nc2SC)cc1 | 43.3% (active)
O=C(Nc1ccncc1)c1ccccc1[N+](=O)[O-] | 5.85% (inactive)
Cc1cccc(CCNC(=O)Cn2ncc3c([nH]c4ccc(C)cc43)c2=O)c1 | 15.3% (inactive)
C[C@H](NC(=O)NCCc1ccccc1)C(=O)O | 8.98% (inactive)
CSc1ccc(C#N)cc1NC(=O)c1cccc(Cl)c1 | -14.6% (inactive)
COc1ccc2c(c1)C(NS(=O)(=O)OCC(Cl)(Cl)Cl)CCC2 (stereo not drawn) | -7.98% (inactive)
O=C1/C(=C/c2cccs2)CCC1C1CCCC1 (stereo not drawn) | 136% (active)
CCN(CC)S(=O)(=O)c1cc(C(=O)Nc2ccccn2)ccc1C | 119% (active)
CN(C)CCCN(C(=O)c1ccc(S(=O)(=O)N2CCCc3ccccc32)cc1)c1nc2ccc(F)cc2s1 | -2.08% (inactive)
COc1cccc(OCc2cc(C(=O)N3CCN(C(=O)c4ccco4)CC3)no2)c1 | 64.7% (active)
COc1ccc(CNC(=O)CN(c2ccc(OC)c(Cl)c2)S(=O)(=O)c2ccc(C)cc2)cc1 | 15.2% (inactive)
Brc1ccccc1C1Nc2cccc3cccc(c23)N1 | -2.7% (inactive)
